In PubChem BioAssay:
Activity calls are given as the source filed them. Unless noted, no stated cut-off is given here; in the data, active means inhibition above about 42%; inactive means the rest.

Tests used:
[1] = StAR promoter reporter inhibitors, counter-screen for LRH-1 inverse agonist project, cell-based, luminescence, high throughput (AID 651611; in the data active means inhibition above about 28%); conditions: StAR promoter luciferase reporter counterscreen, at 3.6 µM, active compounds read high
[2] = target: Nuclear receptor subfamily 5 group A member 2 (Homo sapiens) (UniProt O00482); test: LRH-1 (NR5A2) inverse agonists, retest, confirmation, cell-based, luminescence (AID 651613); conditions: cell-based LRH-1 luciferase reporter, inverse agonism; at 3.6 µM; active compounds read high;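 further: HEK293T cells co-transfected with LRH-1 and StAR promoter luciferase reporter; 0% = vehicle wells and 100% = parental cells lacking receptor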
[3] = target: Steroidogenic factor 1 (Homo sapiens) (UniProt Q13285); test: SF1 (NR5A1) inverse agonists, counter-screen for LRH-1 inverse agonist project, cell-based, luminescence, high throughput (AID 651614; in the data active means inhibition above about 44%;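 further: cells cotransfected with StAR promoter reporter and SF1 expression vector; 0% = vehicle on cells with receptor and 100% = vehicle on cells lacking receptor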); conditions: cell-based SF1 luciferase reporter, at 3.6 µM, active compounds read high
[4] = VP16 transactivation reporter inhibitors, counter-screen for LRH-1 inverse agonist project, cell-based, luminescence, high throughput (AID 651615; in the data active means inhibition above about 33%); conditions: Gal4-VP16 luciferase reporter cells, at 3.6 µM, active compounds read high

Chain of Steroidogenic factor 1 (Homo sapiens) (Q13285 whole entry, looked up, the tested form may be a part): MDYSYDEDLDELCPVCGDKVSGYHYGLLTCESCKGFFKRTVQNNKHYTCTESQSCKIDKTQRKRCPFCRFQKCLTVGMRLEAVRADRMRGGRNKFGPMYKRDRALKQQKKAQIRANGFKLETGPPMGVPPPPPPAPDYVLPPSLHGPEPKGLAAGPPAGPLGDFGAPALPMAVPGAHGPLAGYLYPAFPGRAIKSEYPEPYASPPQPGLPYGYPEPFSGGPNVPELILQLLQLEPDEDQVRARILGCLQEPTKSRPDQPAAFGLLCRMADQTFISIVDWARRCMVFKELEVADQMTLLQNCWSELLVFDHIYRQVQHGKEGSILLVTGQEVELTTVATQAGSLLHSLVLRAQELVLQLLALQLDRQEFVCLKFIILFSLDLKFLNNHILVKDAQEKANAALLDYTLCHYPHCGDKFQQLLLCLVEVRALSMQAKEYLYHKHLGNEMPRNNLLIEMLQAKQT
Chain of Nuclear receptor subfamily 5 group A member 2 (Homo sapiens) (O00482 whole entry, looked up): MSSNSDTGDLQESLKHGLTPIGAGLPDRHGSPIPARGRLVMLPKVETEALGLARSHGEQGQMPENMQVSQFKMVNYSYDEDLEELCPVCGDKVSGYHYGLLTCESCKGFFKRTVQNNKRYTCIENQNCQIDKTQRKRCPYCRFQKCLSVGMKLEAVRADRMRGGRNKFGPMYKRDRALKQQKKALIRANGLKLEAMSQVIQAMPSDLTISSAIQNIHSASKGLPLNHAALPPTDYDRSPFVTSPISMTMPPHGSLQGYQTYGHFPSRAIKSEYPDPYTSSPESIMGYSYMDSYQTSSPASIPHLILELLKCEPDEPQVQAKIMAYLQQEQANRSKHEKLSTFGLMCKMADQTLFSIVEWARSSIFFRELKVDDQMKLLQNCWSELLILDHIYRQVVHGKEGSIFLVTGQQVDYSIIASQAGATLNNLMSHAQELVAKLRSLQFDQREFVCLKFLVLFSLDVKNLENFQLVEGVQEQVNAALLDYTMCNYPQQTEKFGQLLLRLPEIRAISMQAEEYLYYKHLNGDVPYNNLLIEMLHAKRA

For CS(=O)(=O)N(CC(=O)N1CCN(Cc2ccc3c(c2)OCO3)CC1)Cc1ccc(Cl)cc1, the inhibition [1] was 12.5% (inactive), the inhibition [2] was 63% (active) and the inhibition [3] was 44.9% (active). The inhibition [4] was 36.9% (active).
For N#Cc1c2c(c(NCCOCCO)n3c1nc1ccccc13)CCCC2, the inhibition [1] was 4.14% (inactive), the inhibition [2] was 40.5% (inactive) and the inhibition [3] was 31.7% (inactive). For the same compound, the inhibition [4] was -0.15% (inactive).
With O=[N+]([O-])c1ccc(N2CCCCC2)cc1N1CCOCC1 the inhibition [1] was 18% (inactive), the inhibition [2] was 54.3% (active) and the inhibition [3] was 54.9% (active). For the same compound, the inhibition [4] was -5.18% (inactive).
For COc1ccc(C2=Nn3c(nnc3-c3ccccc3F)SC2)cc1OC1CCOC1 (stereo unspecified), the inhibition [1] was 56.2% (active), the inhibition [2] was 75% (active) and the inhibition [3] was 78.2% (active). The inhibition [4] was -40.3% (inactive).
For CCOc1ccc(C(=O)c2cc([N+](=O)[O-])ccc2Cl)cc1, the inhibition [1] was 12.6% (inactive), the inhibition [2] was 42.3% (active) and the inhibition [3] was 39.5% (inactive). The inhibition [4] was -1.79% (inactive).
With O=C(NCc1cccnc1)c1cccc2c1C(=O)N(C1CCCCC1)C2 the inhibition [1] was 12.8% (inactive), the inhibition [2] was 48.5% (active) and the inhibition [3] was 51.5% (active). The inhibition [4] was -8.24% (inactive).
With CCN(Cc1ccccc1)c1ccc(/C=N/N2CCOCC2)cc1 the inhibition [1] was -41.2% (inactive), the inhibition [2] was 26% (inactive) and the inhibition [3] was 34.2% (inactive). The inhibition [4] was -9.02% (inactive).
With Cc1ccc(N2CC(C(=O)Nc3nc4ccc(S(C)(=O)=O)cc4s3)CC2=O)cc1 (stereo unspecified) the inhibition [1] was 12.4% (inactive), the inhibition [2] was 52.6% (active) and the inhibition [3] was 48.4% (active). The inhibition [4] was -0.21% (inactive).
For COc1ccc(OCCNC(=O)c2ccccc2OCC(=O)Nc2ccc(NC(C)=O)cc2)cc1, the inhibition [1] was 16% (inactive), the inhibition [2] was 49.8% (active) and the inhibition [3] was 52.4% (active). For the same compound, the inhibition [4] was 0% (inactive).
In the case of CC(=O)Oc1ccc(-c2ccc(C(=O)Nc3cccc(S(=O)(=O)N4CCOCC4)c3)cc2)cc1, the inhibition [1] is reported as 25.5% (inactive), the inhibition [2] is reported as 35.1% (inactive) and the inhibition [3] is reported as 52.1% (active). The inhibition [4] was 59.4% (active).
With Cc1nn(CC(=O)NCCC2=CCCCC2)c(C)c1[N+](=O)[O-] the inhibition [1] was 17.5% (inactive), the inhibition [2] was 48.9% (active) and the inhibition [3] was 41.5% (inactive). For the same compound, the inhibition [4] was -0.8% (inactive).
In the case of O=C(c1cccc(Cl)c1)N1CCCC(c2ccc(Cl)cc2)=N1, the inhibition [1] is reported as 2.78% (inactive), the inhibition [2] is reported as 49.8% (active) and the inhibition [3] is reported as 57.3% (active). The inhibition [4] was 3.04% (inactive).
For CCCc1cc(=O)oc2cc3oc(C)c(C)c3cc12, the inhibition [1] was -1.82% (inactive), the inhibition [2] was 52.3% (active) and the inhibition [3] was 50.5% (active). For the same compound, the inhibition [4] was -5.27% (inactive).
In the case of COc1ccc(NS(=O)(=O)c2cccc(NC(=O)c3ccc(Cl)nc3)c2)cc1, the inhibition [1] is reported as 37.9% (active), the inhibition [2] is reported as 63.3% (active) and the inhibition [3] is reported as 66% (active). For the same compound, the inhibition [4] was 55.4% (active).
In the case of Cc1ccc(C(O)(C(=O)NN(C(=O)c2ccccc2)c2ccccc2)c2ccc(C)cc2)cc1, the inhibition [1] is reported as 8.63% (inactive), the inhibition [2] is reported as 65.8% (active) and the inhibition [3] is reported as 62.9% (active). The inhibition [4] was 12.3% (inactive).
For O=C(COc1ccc(C(=O)c2ccccc2)cc1)NCc1ccc(F)cc1, the inhibition [1] was 19.9% (inactive), the inhibition [2] was 28.7% (inactive) and the inhibition [3] was 37.9% (inactive). For the same compound, the inhibition [4] was 30.4% (inactive).
For Cc1cccc(C)c1NC(=O)C(c1ccc(C(F)(F)F)cc1)n1c(=O)c(-c2cc3ccccc3[nH]2)nc2ccccc21 (stereo unspecified), the inhibition [1] was 13.9% (inactive), the inhibition [2] was 23.7% (inactive) and the inhibition [3] was 24.7% (inactive). For the same compound, the inhibition [4] was 7.59% (inactive).
With Cc1cc(-c2nn3c(-c4ccccc4)nnc3s2)c2ccccc2n1 the inhibition [1] was 7.3% (inactive), the inhibition [2] was 38.6% (inactive) and the inhibition [3] was 22.6% (inactive). For the same compound, the inhibition [4] was -31.6% (inactive).
With CCCCCOc1ccc(NC(=O)CSc2cccc3cccnc23)cc1 the inhibition [1] was -12.7% (inactive), the inhibition [2] was 42.7% (active) and the inhibition [3] was 26.9% (inactive). The inhibition [4] was -9.81% (inactive).
With Cc1ccccc1Nc1nc(Cl)c(C=O)s1 the inhibition [1] was 2.17% (inactive), the inhibition [2] was 50.5% (active) and the inhibition [3] was 41.7% (inactive). The inhibition [4] was -5.11% (inactive).
For COc1cccc(C(C)(O)c2nc(-c3cccc(C#N)c3)cs2)c1 (stereo unspecified), the inhibition [1] was 19.6% (inactive), the inhibition [2] was 55.2% (active) and the inhibition [3] was 49.4% (active). The inhibition [4] was 22.6% (inactive).
With O=c1c2ccccc2c(C=Nc2ccccc2O)c(O)n1-c1nccs1 the inhibition [1] was 5.33% (inactive), the inhibition [2] was 46.1% (active) and the inhibition [3] was 35.1% (inactive). The inhibition [4] was -7.97% (inactive).
In the case of O=[N+]([O-])c1ccc(-n2cnc3ccccc32)c([N+](=O)[O-])c1, the inhibition [1] is reported as 17.6% (inactive), the inhibition [2] is reported as 54.7% (active) and the inhibition [3] is reported as 62.1% (active). For the same compound, the inhibition [4] was 9.79% (inactive).
With Cc1csc(=O)n1CCC(=O)OCC(=O)Nc1ccc(N2CCOCC2)cc1 the inhibition [1] was -7.54% (inactive), the inhibition [2] was 54.1% (active) and the inhibition [3] was 44.2% (active). The inhibition [4] was -3.02% (inactive).
